According to PubChem BioAssay:

test: A549 cell viability effects, profiling panel, calcein-AM fluorescence, 48 h, basal (AID 1162); settings: higher = more signal; also: test concentration not given here

| SMILES | z-score |
| --- | --- |
| CC1CC/C=C\[C@H]2OC34C=CCN(c5ccc6ccccc6c5)C(=O)[C@H]3N(CCCCCO)C(=O)[C@@H]4C2C(=O)O1 (stereo not given in full) | 0.111 |
| CN1C(=O)C2C=CC(C(O)C(C)(C)C)N(Nc3ccccc3)C2C1=O (stereo not given) | -0.398 |
| Cc1ccc(S[C@]2(C(=O)NCCCN(C)C)CC(=O)N(Cc3ccccc3)[C@@H]2c2ccc(CO)cc2)cc1 | 0.931 |
| O=C1O[C@H](c2ccccc2)[C@H](c2ccccc2)N2[C@H]1[C@@H](C(=O)NC[C@H](O)c1ccccc1)[C@]1(C(=O)Nc3ccc(C#CC4=CCCCC4)cc31)[C@H]2c1ccc(O)cc1 | -1.06 |
| O=C(CS)NCCCCCNC(=O)[C@H]1C[C@H]2C(=O)N[C@@H](Cc3ccccc3)C(=O)N2[C@H]1c1cccc(OCCO)c1 | 0.917 |
| CCCC[C@H]1OB(O)C[C@H]2C1=C(COc1ccccc1)C[C@H]1C(=O)N(Cc3ccccc3)C(=O)[C@H]12 | 0.358 |
| O=c1cccc(-c2cccc3ccccc23)o1 | -1.07 |
| CCCCCN1CC=CC23O[C@@H]4C=CCCOC(=O)C4[C@H]2C(=O)N(CCCO)[C@@H]3C1=O (stereo not given in full) | -0.55 |
| CS(=O)(=O)CCOC(=O)C1=CC(c2ccc(CO)cc2)=CC(c2cccs2)N(Cc2cccc(OC(F)(F)F)c2)C=C1C(=O)OCCS(C)(=O)=O (stereo not given) | 0.0527 |
| C#C[C@H](O[Si](C#CCCCCCC)(C(C)C)C(C)C)c1ccccc1 | 0.303 |
| COc1ccc([Si](C)(C)[C@@H]2[C@@H](CCO)O[C@]3(C(=O)N(Cc4ccccc4)c4ccc(N(C=O)c5ccccc5)cc43)[C@H]2C)cc1 | -0.77 |
| C=C(COC)C(=O)CC[C@H](OC(=O)c1cccnc1)c1ccccc1OCCO | -0.414 |
| C=CCC(OC(C)=O)[C@@H]1[C@@H](N(Cc2cc3ccccc3o2)C(=O)c2ccc(C)cc2)c2cc(OCCCO)ccc2N1C(=O)c1ccc(-c2ccccc2)cc1 (stereo not given in full) | 2.54 |
| NC(=O)[C@]1(Cc2ccccc2)N=C(c2ccc(OCCCO)cc2)O[C@@H]1c1ccccc1 | -0.399 |
| [N-]=[N+]=NCc1ccccc1C[C@]1(C(=O)NCCN2CCOCC2)N=C(c2ccc(OCCCO)cc2)O[C@H]1c1ccccc1CN=[N+]=[N-] | 0.0783 |
| CCOC(=O)C1=CC[C@@H](c2cccc(Cl)c2)N(S(=O)(=O)c2ccc(C)cc2)[C@H]1c1ccc(C#N)cc1 | 0.384 |
| O=c1cccc(-c2ccccc2)o1 | -1.18 |
| CC(=O)NCCCC[C@@H]1NC(=O)[C@@H]2C[C@H](C(=O)NCc3ccc(F)cc3)[C@H](c3ccc(O)cc3)N2C1=O | -0.484 |

| SMILES | z-score |
| --- | --- |
| O=C1OCCC=C[C@H]2OC34C=CCN(c5ccc6ccccc6c5)C(=O)[C@H]3N(CCCCCCO)C(=O)[C@@H]4C12 (stereo not given in full) | 0.705 |
| O=C1OCCC/C=C\[C@H]2OC34C=CCN(Cn5nnc6ccccc65)C(=O)[C@H]3N(CCCO)C(=O)[C@@H]4C12 (stereo not given in full) | -0.745 |
| CC(C)OC(=O)C1=CCC(c2cccc(Cl)c2)O1 (stereo not given) | -1.14 |
| O=C1[C@H]2C=C(Br)[C@H](C[C@@H]2OCCOCCO)[C@@]12CO2 | -0.43 |
| O=c1cccc(-c2ccc3ccccc3c2)o1 | -0.996 |
| CCCCCCCCCCC(O)C1C=CC2C(=O)N(c3ccccc3)C(=O)C2N1Nc1ccc([N+](=O)[O-])cc1 (stereo not given) | -2.28 |
| CN1C(=O)C2C=CC(C(O)c3ccccc3)N(NC(=O)OC(C)(C)C)C2C1=O (stereo not given) | -1.66 |
| CN(C)CCCC[C@@H]1NC(=O)[C@@H]2C[C@H](C(=O)NCCCCCCN)[C@H](c3ccc(O)cc3)N2C1=O | -0.215 |
| CCOC(=O)C[C@H]1[C@H](OC(=O)c2cc3ccccc3oc2=O)[C@@H](NC(=O)c2ccc3ccccc3c2)c2cc(OCCCO)ccc2N1C(=O)c1ccccc1 | 0.659 |
| COc1ccc([Si](C)(C)[C@@H]2[C@@H](CCO)O[C@]3(C(=O)N(Cc4ccc(N5C(=O)c6cccc7cccc5c67)cc4)c4ccccc43)[C@H]2C)cc1 | -0.35 |
| O=C(NCC(O)CO)[C@@]1(Cc2ccccc2)COC(c2ccc(OCCCO)cc2)=N1 (stereo not given in full) | -0.0736 |
| CC(C)(C)OC(=O)CC[C@]1(C(=O)NCC(O)CO)N=C(c2ccc(OCCCO)cc2)O[C@H]1c1ccccc1CN=[N+]=[N-] (stereo not given in full) | -1.22 |
| C=C(/C(=C/C[C@@H](OC(C)=O)c1ccc(CO)o1)c1cnc2ccccc2c1)C(C)C | -0.0718 |
| O=C1O[C@H](c2ccccc2)[C@H](c2ccccc2)N2[C@H]1[C@@H](C(=O)NC[C@H](O)c1ccccc1)[C@]1(C(=O)Nc3ccc(C#CC4(O)CCCCCC4)cc31)[C@H]2c1ccccc1OCCO | -0.509 |
| O=C1C[C@@](C(=O)O)(c2ccc([N+](=O)[O-])cc2)[C@@H](c2ccc(CO)cc2I)N1C1CCCCC1 | 1.05 |
| COc1ccc(CCNC(=O)[C@@]2(C)c3ccccc3C(=O)N(Cc3ccccc3)[C@H]2c2ccc(CO)cc2)cc1 | -0.973 |
| CC1CC/C=C\[C@H]2OC34C=CCN(Cn5nnc6ccccc65)C(=O)[C@H]3N(CCCO)C(=O)[C@@H]4C2C(=O)O1 (stereo not given in full) | -0.677 |
